Test systems include MST1R; MST4; MTOR; MUSK; MYLK2; MYLK4.
Common to all, as to settings: concentration: 1 μM, replicates: in singlicate; n = 1
Another experiment deals with T1, MRCKB.
T1 construct: gene CDC42BPB

A further experiment relates to T2, MST1.
T2 construct: gene STK4

The next experiment relates to T3, MST2.
T3 construct: gene STK3

In a further experiment the test system is T4, MST3.
T4 construct: gene STK24
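Further: KINOMEscan kinase panel screen.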

Turning to `Cc1nnc(-c2ccc(C)c(-c3ccc(C(=O)O)cc3)c2)o1` [GW608005], the “%Inh” value in the experiment with MRCKB amounted to 0%; with MST1R it was 17%; in the experiment with MST1, 0%; in the experiment with MST2 it was 0%; in the experiment with MST3, 0%; in the experiment on MST4, 0%. In addition, the “%Inh” value in the experiment on MTOR is 0%; in the experiment with MUSK, 5%; with MYLK2, 2%; in the experiment on MYLK4 it was 3%.

For `Nc1nc(-c2ccccc2F)c(-c2ccnc3ccccc23)s1` [GW560459], the “%Inh” value worked out at 0% in the experiment on MRCKB; 33% in the experiment on MST1R; 8% in the experiment on MST1; 0% in the experiment with MST2; 7% in the experiment with MST3; 0% with MST4. Besides, the “%Inh” value in the experiment with MTOR is listed as 21%; with MUSK it was 0%; in the experiment with MYLK2, 8%; with MYLK4 it was 1%.

As for `Cc1nnc(-c2ccc3ncn(-c4ccc(S(C)=O)cc4)c3c2)o1` (stereo not drawn), the “%Inh” value in the experiment on MRCKB was determined as 0%; with MST1R it was 2%; in the experiment with MST1 it was 0%; in the experiment with MST2, 30%; with MST3, 50%; in the experiment on MST4 it was 0%. Further, the “%Inh” value stood at 8% in the experiment with MTOR, 9% in the experiment on MUSK, 11% in the experiment on MYLK2 and 7% in the experiment on MYLK4.

As to `Cl.c1ccc(Cn2cnc3cc(Nc4ncnc5ccccc45)ccc32)cc1` [GW272142], the “%Inh” value worked out at 0% in the experiment with MRCKB; 40% in the experiment with MST1R; 0% with MST1; 0% in the experiment with MST2; 0% in the experiment on MST3; 0% in the experiment on MST4. Besides, the “%Inh” value in the experiment on MTOR turned out to be 28%; in the experiment on MUSK it was 29%; in the experiment with MYLK2, 0%; in the experiment with MYLK4, 6%.

Consider `O=C1NC(=O)C(c2ccccc2)=C1Nc1cccc(O)c1` [SB-390534], for which the “%Inh” value with MRCKB was found to be 0%; in the experiment on MST1R it was 20%; in the experiment on MST1, 7%; in the experiment on MST2, 24%; in the experiment with MST3, 0%; in the experiment on MST4, 9%. In addition, the “%Inh” value was 0% in the experiment on MTOR, 8% with MUSK, 16% with MYLK2 and 15% with MYLK4.

Consider `O=C(Nc1ccc2c(c1)OCO2)NC1CCN(c2ccnc(NCc3ccc(F)cc3)n2)CC1` [GSK1379859], for which the “%Inh” value in the experiment with MRCKB came to 0%; in the experiment with MST1R, 17%; in the experiment with MST1 it was 5%; in the experiment on MST2, 47%; with MST3, 0%; in the experiment with MST4, 0%. Moreover, the “%Inh” value is 8% in the experiment on MTOR, 0% with MUSK, 0% with MYLK2 and 0% in the experiment on MYLK4.

For the compound `CCc1ccc(-c2ccc3c(c2)-c2nn(C)cc2S(=O)(=O)N3C)cc1`, the “%Inh” value in the experiment with MRCKB, in the experiment on MST1R, in the experiment with MST1, in the experiment with MST2, with MST3 and in the experiment on MST4 was 0% each time. The “%Inh” value is 23% in the experiment on MTOR, 1% in the experiment on MUSK, 0% with MYLK2 and 6% with MYLK4.

Regarding `COc1cc2ncn(-c3cc(OCc4ccncc4Br)c(C(N)=O)s3)c2cc1OC` [GW854278], the “%Inh” value amounted to 0% with MRCKB; 74% with MST1R; 0% in the experiment with MST1; 23% in the experiment on MST2; 34% in the experiment on MST3; 24% with MST4. Further, the “%Inh” value in the experiment on MTOR was determined as 9%; with MUSK it was 4%; with MYLK2, 0%; in the experiment with MYLK4 it was 70%.

Consider `CN1C(=O)C(Nc2cc(Cl)c(O)c(Cl)c2)=C(c2ccc(Cl)cc2)C1=O` [SB-404321], for which the “%Inh” value in the experiment on MRCKB worked out at 0%; in the experiment with MST1R, 0%; in the experiment with MST1 it was 0%; with MST2, 33%; in the experiment on MST3 it was 0%; in the experiment with MST4, 0%. For the same compound, the “%Inh” value in the experiment on MTOR worked out at 2%; in the experiment with MUSK it was 0%; with MYLK2 it was 11%; in the experiment with MYLK4, 0%.

With `CCn1c(-c2nonc2N)nc2ccccc21` [SB-693162/GW549034], the “%Inh” value in the experiment on MRCKB stood at 0%; in the experiment on MST1R it was 0%; in the experiment on MST1 it was 0%; in the experiment on MST2, 34%; with MST3, 11%; in the experiment on MST4, 0%. In addition, the “%Inh” value is listed as 0% in the experiment on MTOR, 42% in the experiment with MUSK, 0% in the experiment with MYLK2 and 0% with MYLK4.

On to `CCC(=O)c1c(-c2ccccc2)c2cc(Cl)ccc2c(=O)n1Cc1cc(S(C)(=O)=O)n(CC(F)F)n1`, for which the “%Inh” value came to 0% in the experiment with MRCKB; 31% in the experiment on MST1R; 0% in the experiment on MST1; 0% in the experiment on MST2; 0% with MST3; 0% in the experiment on MST4. In addition, the “%Inh” value in the experiment with MTOR is reported as 7%; in the experiment with MUSK, 0%; with MYLK2, 47%; in the experiment on MYLK4 it was 1%.

Regarding `Cc1cc(Nc2nc(-c3cccc(C)n3)nc3ccccc23)ccn1` [GW872411], the “%Inh” value in the experiment on MRCKB, in the experiment on MST1R, in the experiment on MST1, with MST2, with MST3 and in the experiment with MST4 was 0% throughout. In addition, the “%Inh” value amounted to 73% with MTOR, 9% in the experiment with MUSK, 0% in the experiment with MYLK2 and 26% with MYLK4.

Consider `Cl.NS(=O)(=O)c1cccc(Nc2cc(-c3ccc(F)cc3)n[nH]2)c1` [GW824645], for which the “%Inh” value was determined as 0% with MRCKB; 0% in the experiment with MST1R; 29% in the experiment with MST1; 14% with MST2; 0% with MST3; 9% in the experiment with MST4. Also, the “%Inh” value with MTOR is 39%; in the experiment on MUSK, 0%; in the experiment with MYLK2, 9%; in the experiment with MYLK4, 12%.

Take `COc1ccc(-c2cc3c(C)nc(N)nc3n([C@H]3CC[C@H](O)CC3)c2=O)cn1`: the “%Inh” value with MRCKB was determined as 30%; with MST1R it was 0%; in the experiment with MST1, 0%; in the experiment on MST2, 0%; in the experiment with MST3, 2%; in the experiment with MST4, 0%. The “%Inh” value in the experiment with MTOR worked out at 99%; in the experiment with MUSK, 0%; in the experiment with MYLK2, 4%; with MYLK4, 0%.

As to `O=C(Nc1n[nH]c2nc(-c3ccccc3)c(Br)cc12)C1CC1` [SB-708998], the “%Inh” value with MRCKB stood at 0%; in the experiment with MST1R, 100%; in the experiment with MST1, 18%; in the experiment with MST2, 7%; in the experiment on MST3, 0%; in the experiment on MST4, 0%. Also, the “%Inh” value in the experiment with MTOR is on record as 16%; in the experiment with MUSK, 0%; in the experiment on MYLK2, 95.7%; in the experiment with MYLK4, 0%.

Consider `COc1ccc(-n2cnc3c(N)ncnc32)cc1` [SKF-97236], for which the “%Inh” value turned out to be 1% in the experiment with MRCKB; 0% in the experiment with MST1R; 24% in the experiment with MST1; 13% in the experiment on MST2; 6% with MST3; 0% in the experiment with MST4. Moreover, the “%Inh” value in the experiment with MTOR came out at 16%; in the experiment on MUSK it was 12%; with MYLK2 it was 52%; with MYLK4, 0%.

For the compound `CCC(=O)c1c(-c2ccccc2)c2cc(Cl)ccc2c(=O)n1Cc1ccc(C(=O)O)cc1`, the “%Inh” value is recorded as 0% in the experiment on MRCKB; 6% with MST1R; 0% with MST1; 0% in the experiment with MST2; 0% in the experiment with MST3; 0% in the experiment with MST4. Further, the “%Inh” value in the experiment on MTOR, in the experiment on MUSK, in the experiment on MYLK2 and with MYLK4 was 0% each time.

On to `OCCCNc1nccc(-c2c(-c3cccc(C(F)(F)F)c3)nn3cc(C(F)(F)F)ccc23)n1` [GW630813], for which the “%Inh” value in the experiment with MRCKB is given as 0%; in the experiment with MST1R, 17%; in the experiment on MST1, 9%; with MST2, 0%; in the experiment with MST3, 25%; with MST4, 0%. Moreover, the “%Inh” value with MTOR was 1%; in the experiment on MUSK it was 0%; with MYLK2, 0%; in the experiment with MYLK4, 0%.

Take `Nc1nccc2scc(-c3ccc4c(c3)CCN4C(=O)Cc3ccccc3)c12` [GSK2576924]: the “%Inh” value came out at 0% in the experiment with MRCKB; 17% in the experiment on MST1R; 37% with MST1; 0% with MST2; 1% in the experiment on MST3; 0% with MST4. For the same compound, the “%Inh” value in the experiment with MTOR was found to be 14%; with MUSK it was 13%; with MYLK2, 11%; in the experiment on MYLK4, 9%.

Regarding `COc1cc2ncn(-c3cc(OCCCc4ccccc4)c(C(N)=O)s3)c2cc1OC` [GSK205189], the “%Inh” value came out at 0% with MRCKB; 14% in the experiment with MST1R; 0% in the experiment on MST1; 0% with MST2; 11% in the experiment on MST3; 0% with MST4. Moreover, the “%Inh” value in the experiment on MTOR stood at 1%; with MUSK, 50%; in the experiment with MYLK2, 8%; in the experiment with MYLK4, 65%.

`Cc1ccccc1COc1cc(-n2cnc3cc(Cl)ccc32)sc1C(N)=O` [GW813349]: the “%Inh” value in the experiment on MRCKB came out at 0%; in the experiment with MST1R, 0%; in the experiment with MST1, 0%; in the experiment with MST2 it was 12%; in the experiment with MST3, 0%; in the experiment with MST4, 0%. Further, the “%Inh” value in the experiment with MTOR stood at 18%; in the experiment with MUSK it was 0%; in the experiment with MYLK2, 0%; in the experiment on MYLK4 it was 24%.

(Values after publication PMC5540273 (PLoS ONE, 2017).)
